{
  "source": "PubChem BioAssay",
  "note": "Where “and” joins values, the source holds several entries; their conditions need not be identical. Equal entries are not always repeated. A number with no mark means an inactive call. No rule for the calls is given here.",
  "data": [
    {"assay": "blockers of DNA damage checkpoint Chk1 activation – imaging, HeLa, hydroxyurea, phospho-Chk1 antibody, percent positive cells, primary screen (AID 1186)", "conditions": "hydroxyurea-induced phospho-Chk1 immunofluorescence imaging, higher = more signal", "values": [
      {"compound": "CN1CCC(c2ccc(CO)cc2)=CC1c1cccs1", "note": "(stereo not given)", "z-score": 0.126},
      {"compound": "CCOC(=O)[C@H]1CC=C2C(=O)Oc3ccccc3[C@@H]21", "z-score": 0.466},
      {"compound": "CCCc1cc2c(n1Cc1ccc(C)cc1)C(C)C1CN(C(=O)c3ccccc3)C(C)(C(=O)OC)C21", "note": "(stereo not given)", "z-score": -0.364},
      {"compound": "CCOC(=O)[C@H]1CC=C2C(=O)Oc3ccc(Br)cc3[C@@H]21", "z-score": 0.439},
      {"compound": "OCc1ccc(C2=CC(c3cccs3)N(Cc3cccc(OC(F)(F)F)c3)CC2)cc1", "note": "(stereo not given)", "z-score": -0.308},
      {"compound": "CCCC=C(CCC)[C@@H](NP(=O)(c1ccccc1)c1ccccc1)c1ccccc1", "z-score": 0.17},
      {"compound": "C=C(CC1(C(C)NP(=O)(c2ccccc2)c2ccccc2)CC1)c1ccccc1", "note": "(stereo not given)", "z-score": 0.137},
      {"compound": "CCCC[C@@H]1C[C@H]1[C@@H](NP(=O)(c1ccccc1)c1ccccc1)c1ccc(Cl)cc1", "z-score": 0.368},
      {"compound": "COC(=O)[C@@]1(Cc2ccccc2)[C@H]2c3cc(C(=O)N(C)C)n(C)c3C[C@H]2CN1C(=O)c1ccccc1", "z-score": -0.344},
      {"compound": "O=P(c1ccccc1)(c1ccccc1)N1CC2(CC2)CC(O)(c2ccccc2)C1", "note": "(stereo not given)", "z-score": 0.37},
      {"compound": "COC(=O)[C@@]1(Cc2ccccc2)[C@H]2c3cc(C(=O)N(C)C)[nH]c3C[C@H]2CN1C(=O)c1ccccc1", "z-score": -0.493},
      {"compound": "COC(=O)C1(C)C=C2C(=C(C)C(=O)C2C)CN1", "note": "(stereo not given)", "z-score": 0.414},
      {"compound": "CCCc1cc2c(n1CCO)C(C)C1CN(C(=O)c3ccccc3)C(C)(C(=O)OC)C21", "note": "(stereo not given)", "z-score": 1.28},
      {"compound": "CC1N(P(=O)(c2ccccc2)c2ccccc2)CC(O)(c2ccccc2)CC12CC2", "note": "(stereo not given)", "z-score": "0.694 and 0.475"},
      {"compound": "CCCc1cc2c(n1Cc1cccc(Cl)c1)C(C)C1CN(C(=O)c3ccccc3)C(C)(C(=O)OC)C21", "note": "(stereo not given)", "z-score": 0.251}
    ]},
    {"assay": "blockers of DNA damage checkpoint Chk1 activation – imaging, HeLa, hydroxyurea, phospho-Chk1 nuclear intensity, primary screen (AID 1187); also: test concentration not given here", "conditions": "hydroxyurea-induced phospho-Chk1 immunofluorescence imaging, higher = more signal", "values": [
      {"compound": "CN1CCC(c2ccc(CO)cc2)=CC1c1cccs1", "note": "(stereo not given)", "z-score": -0.0255},
      {"compound": "CCOC(=O)[C@H]1CC=C2C(=O)Oc3ccccc3[C@@H]21", "z-score": 0.0685},
      {"compound": "CCCc1cc2c(n1Cc1ccc(C)cc1)C(C)C1CN(C(=O)c3ccccc3)C(C)(C(=O)OC)C21", "note": "(stereo not given)", "z-score": 0.0089},
      {"compound": "CCOC(=O)[C@H]1CC=C2C(=O)Oc3ccc(Br)cc3[C@@H]21", "z-score": 0.286},
      {"compound": "OCc1ccc(C2=CC(c3cccs3)N(Cc3cccc(OC(F)(F)F)c3)CC2)cc1", "note": "(stereo not given)", "z-score": -0.44},
      {"compound": "CCCC=C(CCC)[C@@H](NP(=O)(c1ccccc1)c1ccccc1)c1ccccc1", "z-score": 0.404},
      {"compound": "C=C(CC1(C(C)NP(=O)(c2ccccc2)c2ccccc2)CC1)c1ccccc1", "note": "(stereo not given)", "z-score": 0.321},
      {"compound": "CCCC[C@@H]1C[C@H]1[C@@H](NP(=O)(c1ccccc1)c1ccccc1)c1ccc(Cl)cc1", "z-score": 0.316},
      {"compound": "COC(=O)[C@@]1(Cc2ccccc2)[C@H]2c3cc(C(=O)N(C)C)n(C)c3C[C@H]2CN1C(=O)c1ccccc1", "z-score": -0.428},
      {"compound": "O=P(c1ccccc1)(c1ccccc1)N1CC2(CC2)CC(O)(c2ccccc2)C1", "note": "(stereo not given)", "z-score": 0.613},
      {"compound": "COC(=O)[C@@]1(Cc2ccccc2)[C@H]2c3cc(C(=O)N(C)C)[nH]c3C[C@H]2CN1C(=O)c1ccccc1", "z-score": -0.73},
      {"compound": "COC(=O)C1(C)C=C2C(=C(C)C(=O)C2C)CN1", "note": "(stereo not given)", "z-score": 0.354},
      {"compound": "CCCc1cc2c(n1CCO)C(C)C1CN(C(=O)c3ccccc3)C(C)(C(=O)OC)C21", "note": "(stereo not given)", "z-score": 1.1},
      {"compound": "CC1N(P(=O)(c2ccccc2)c2ccccc2)CC(O)(c2ccccc2)CC12CC2", "note": "(stereo not given)", "z-score": "0.608 and 0.341"},
      {"compound": "CCCc1cc2c(n1Cc1cccc(Cl)c1)C(C)C1CN(C(=O)c3ccccc3)C(C)(C(=O)OC)C21", "note": "(stereo not given)", "z-score": 0.861}
    ]}
  ]
}
